USP8 inh = human USP8 deubiquitinase inhibition | P40818 | purified USP8, Ub-rhodamine cleavage fluorescence, 30 min | inhibition, % at 20 µM | 47,000 compounds, 4.2% hits | AID 1645853
USP28 block = human USP28 deubiquitinase inhibition; purified USP28, Ub-rhodamine cleavage fluorescence, 30 min; inhibition, % at 25 µM; Q96RU2; AID 1645857; 47,000 compounds, 3% hits
USP17 inh = blocks human USP17 ubiquitin-rhodamine cleavage; A8MUK1; purified USP17, Ub-rhodamine cleavage fluorescence, 3 h; inhibition, % at 50 µM; 47,000 compounds, 6.5% hits
OTUD3 inh = inhibitors of human OTUD3 deubiquitinase. Q5T2D3. purified OTUD3, Ub-rhodamine fluorescence, 2 h. inhibition, % at 25 µM. 47,000 compounds, 0.7% hits. AID 1645858
USP30 inh = human USP30 deubiquitinase inhibition. Q70CQ3. purified USP30, Ub-rhodamine cleavage fluorescence. inhibition, % at 25 µM. 47,000 compounds, 5.3% hits
Large screens that a line does not name were inactive. The list is not random: actives were taken first. Their share in the collection is about 13%. Rule as the data show it: active = inhibition above about 30%; inactive = the rest.

COc1ccc(OC)c(NC(=O)Cn2c(=O)n(CC3CCC(C(=O)NCCc4ccccc4)CC3)c(=O)c3ccccc32)c1 (configuration not stated)	USP17 inh 39, OTUD3 inh 93, USP30 inh 36
O=C(Cn1cccc1-c1nc(-c2ccccc2)cs1)N1CCOCC1	USP17 inh 73.5
O=C(NCc1cccc(C(F)(F)F)c1)c1ccc(-n2cccn2)nc1	USP30 inh 32
COc1ccc(CCn2cnc3c([nH]c4ccccc43)c2=O)cc1	USP28 block 35, USP17 inh 34, USP30 inh 96
COc1ccc2c(c1)CC(C(=O)Nc1ccccc1F)CO2 (configuration not stated)	none
COc1ccc(N2CCN(C(=O)c3ccc(-c4nc(-c5ccccc5)no4)cc3)CC2)cc1	none
OC(CNCc1ccccc1Cl)(c1ccccc1)c1ccc(F)cc1 (configuration not stated)	none
COc1cccc(S(=O)(=O)Nc2ccc(-c3nnc(-c4ccccc4)o3)cc2)c1	none
CC(OC(=O)CNC(=O)c1ccc(Br)cc1)C(=O)Nc1ccc2c(c1)OCCO2 (configuration not stated)	USP17 inh 66
COc1ccccc1NC(=O)C1CCCN(c2cnc3nccnc3c2)C1 (configuration not stated)	none
CCCc1cc(Nc2ccc(C(=O)N3CCOCC3)cc2)n2nc(-c3cccnc3)nc2n1	none
CCCCCn1c(SCC(=O)CC(=O)OCC)nc2cc(C(=O)NCc3ccco3)ccc2c1=O	USP8 inh 63, USP17 inh 34
COCCn1c(SCC(=O)Nc2cccc3ccccc23)nc2ccccc21	none
COc1ccc(C(=O)CSc2ccc3nnc(-c4cccnc4)n3n2)cc1	none
CCOc1ccc(-n2cc(C(=O)Nc3cnc4ccccc4c3)nn2)cc1	USP17 inh 43.2
Cc1noc(C)c1C(=O)N1CCCCC1c1cc(C)n2ccnc2n1 (configuration not stated)	none
COc1ccc(CCNC(=O)c2ccc(Cn3c(=O)c4ccccc4n(Cc4cc(=O)n5ccccc5n4)c3=O)cc2)cc1OC	USP17 inh 66, USP30 inh 50
COc1ccc(NC(=O)c2ncoc2-c2cccs2)c(OC)c1	USP17 inh 46.4
Cc1ccc2c(c1)[nH]c1c(=O)n(Cc3cccnc3)cnc12	USP17 inh 31
COc1ccc(CNC(=O)c2ccccc2N2C(=O)N3CCc4c([nH]c5ccc(OC)cc45)[C@@]3(C)C2=O)cc1	USP17 inh 44.6
O=C(Nc1ccc2c(c1)OCCO2)c1ccc(N2CCCC2=O)cc1	USP28 block 45, USP17 inh 35, USP30 inh 67
O=C(c1c(F)cccc1F)N1CC2CCCN2c2ccc(C(F)(F)F)cc21 (configuration not stated)	USP8 inh 34
CCOC(=O)c1ccccc1NC(=O)CSc1ccc2nnc(CCNS(=O)(=O)c3ccc(C)cc3)n2n1	USP30 inh 31
COc1ccc(C2CC(=O)Nc3ccc4ccccc4c32)cc1 (configuration not stated)	none
CC(=O)c1ccc(NC(=O)CC2C(=O)Nc3nc4ccccc4n32)cc1 (configuration not stated)	USP17 inh 75
CCN1CCCC1CN(Cc1cc2cc(OC)ccc2[nH]c1=O)C(=O)NCc1ccccc1 (configuration not stated)	USP17 inh 53
Cc1ccccc1CNC(=O)C1CCCN(S(=O)(=O)Cc2ccc(Cl)cc2)C1 (configuration not stated)	none
CCc1nc(SCc2cccc(F)c2)c2oc3ccccc3c2n1	USP17 inh 52.7, USP30 inh 46.7
CCn1ccc2c(cc(C(=O)Nc3cccc(OC)c3)n2C)c1=O	USP28 block 83
Cc1ccccc1NC(=O)CN1C(=O)CC(c2ccccc2)S(=O)(=O)c2ccccc21 (configuration not stated)	none
CCOC(=O)N1CCC(NC(=O)CCn2c(=S)oc3ccccc32)CC1	USP30 inh 34
Cc1ccc(C2C3=C(NCCN=C3c3ccccc3)C(=O)N2c2ccccc2)cc1 (configuration not stated)	USP30 inh 41
Cc1cccc(Nc2nccnc2C2CCCN2C(=O)c2cc(C)on2)n1 (configuration not stated)	none
COc1ccc(C2C3CCCCC3(O)CCN2C(=O)/C=C/c2ccc(OC)c(OC)c2)cc1 (configuration not stated)	none
CCc1nc(Nc2ccc3c(c2)SC2=NCCN23)c2oc3ccccc3c2n1	USP28 block 62.7, USP17 inh 61.4, USP30 inh 41.3
Cc1ccccc1OCC(=O)N1CCN(S(=O)(=O)c2ccc3c(c2)OCCCO3)CC1	USP30 inh 38
COc1ccc(CCN(Cc2ccccc2)S(=O)(=O)c2ccc(S(=O)(=O)N3CCCC3)cc2)cc1OC	none
Cc1ccc2[nH]c3c(=O)n(CCN4CCCC4)cnc3c2c1	none
CSc1cccc(Nc2cc(C(=O)NCCCN3CCOCC3)c3ccccc3n2)c1	none
Cc1ccccc1Cn1c(CCNC(=O)c2ccco2)nc2ccccc21	none
CC(C)Cn1c(=O)c2nscc2n(CC(=O)Nc2ccccc2)c1=O	USP8 inh 62.7
Cc1ccccc1NC(=O)C1(N(Cc2ccco2)C(=O)Cc2nc(N)n[nH]2)CCCCC1	none
CCOC(=O)c1c(-c2ccccc2Cl)csc1NC(=O)CNc1cccc(O)c1	USP28 block 39.0, USP17 inh 31.6
CC(C)c1ccc(/C=C/C(=O)N2CCc3ccccc3C2)cc1	USP8 inh 69, USP17 inh 54, USP30 inh 36
O=C1c2cccnc2C(Nc2ccccc2Cl)N1Cc1ccco1 (configuration not stated)	none (no result: USP28 block, USP30 inh)
COc1cc(C2CC(=O)Nc3nc(-c4ccccc4)[nH]c(=O)c32)cc(OC)c1O (configuration not stated)	USP28 block 65, USP17 inh 82, OTUD3 inh 47, USP30 inh 66
COc1ccc(CCNC(=O)C2CCCN(S(=O)(=O)N3CCC(C)CC3)C2)c(OC)c1 (configuration not stated)	USP30 inh 32.7
Nc1c(-c2ccc(Cl)cc2)cnc2cc(-c3ccc(Cl)c(Cl)c3)nn12	USP17 inh 41, USP30 inh 60
O=C(c1cccc([N+](=O)[O-])c1)[C@H]1[C@]2(C(=O)Nc3ccccc32)[C@@H]2CCCN2[C@@]12C(=O)Nc1ccccc12	USP28 block 35
C[C@@]12c3ccc4c(c3C(=O)c3occ(c31)C(O)C[C@H]2O)CCC4=O (some centres not stated)	USP17 inh 57
CCc1nccn1-c1cccc(C2CCCN(S(=O)(=O)N(C)C)C2)n1 (configuration not stated)	none
O=C(Cc1ccc(-n2c(=O)c3ccccc3n(Cc3cc(=O)n4ccccc4n3)c2=O)cc1)NCCc1ccccc1	USP8 inh 49
Cc1cccc2c(=O)n(C3CCN(S(=O)(=O)c4ccccc4)CC3)cnc12	USP17 inh 43.7
Cc1ccc(NC(=O)c2cnc(N3CCOCC3)nc2)cc1C	none
COc1ccc(-c2ocnc2C(=O)NCc2cccc(OC)c2)cc1	USP28 block 43.9
COc1cccc(C(=O)Oc2ccc3c(C)c(C)c(=O)oc3c2)c1	USP17 inh 49.2
O=C(CSc1cn(CC(=O)N2CCCCC2)c2ccccc12)NCCc1ccccc1	none

From PubChem BioAssay
